Results on 87 molecules are retold here after PubChem BioAssay AID449762 (Southern Research Specialized Biocontainment Screening …, 2010).

SMILES strings stand for the structures. In all, about 330,000 compounds went through this assay and about 1,900 (0.58%) were called active. Another 4% or so got no clear call; they are omitted. Not all results are given here. Entries with a potency or affinity are not part of this list. Unmarked numbers belong to inactive results. No stated cut-off is given here; in the data, inconclusive means inhibition above about 70% without an active follow-up result; inactive means below that.

A short description of the assay: M. tuberculosis growth inhibition, HTS (AID 449762).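 Further: bacterial growth assessed after seven days of incubation.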 The following applies: M. tuberculosis H37Rv growth inhibition, 7H9 media; at 25 µM; hits give high values.
On to `O=C(NNS(=O)(=O)c1ccccc1[N+](=O)[O-])c1ccc(O)cc1`, for which the inhibition was 13.9%.
Turning to `COC(=O)[C@]1(Cc2ccccc2)N[C@H](CN(C)C(=O)c2ccc(C)cc2)[C@@H]2C(=O)N(C)C(=O)[C@@H]21`, the inhibition was 2.73%.
As to `CCC1(C)N=C(c2ccc3c(c2)OCO3)CC(c2ccccc2O)N1` (configuration not stated), the inhibition is -5.31%.
The same measure for `CCOc1ccccc1C1N=C(c2ccc(OC)cc2)CC(c2ccccc2O)N1` (configuration not stated): 13%; for `COc1cccc2cc(C(=O)N3CCCCC3C)c(=O)oc12` (configuration not stated): -7.25%; for `COCCOC(=O)c1c(N)n(CCCN2CCOCC2)c2nc3ccccc3nc12`: 0.66%.
In the case of `COC(=O)c1c(N)n(CCCN2CCOCC2)c2nc3ccccc3nc12`, the inhibition is 4.91%.
With `Cc1[nH]c2ccccc2c1/C=N/NC(=O)CNC(=O)c1ccco1`, the inhibition was 1.49%.
`COCCn1c(=S)[nH]c2cc(C(=O)N3CCc4ccccc4C3)ccc2c1=O`: the inhibition is 5.9%.
Turning to `CC[C@H](C)[C@H](NC(N)=O)C(=O)NCCc1ccc(Cl)cc1Cl`, the inhibition was -2.03%.
For the molecule `Clc1ccc(CNc2ccc3nnc(-c4ccccc4)n3n2)cc1`, the inhibition is -9.56%.
On to `Cc1ccc(CNc2ccc3nnc(-c4ccccc4)n3n2)cc1`, for which the inhibition is -2.25%.
For `Cc1cc(C)n(CCOC(=O)C2C(C=C(Cl)Cl)C2(C)C)n1` (configuration not stated) the value was 6.12%.
With `CN(C)[C@@H]1C(=O)C(C(N)=O)=C(O)[C@@]2(O)C(=O)C3=C(O)c4c(O)cccc4[C@@](C)(O)[C@H]3[C@H](O)[C@@H]12`, the inhibition was 31.9%.
As to `C=C1c2cccc(O)c2C(O)=C2C(=O)[C@]3(O)C(O)=C(C(N)=O)C(=O)[C@@H](N(C)C)[C@@H]3[C@@H](O)[C@H]12`, the inhibition was 69.5%.
With `CN(C)[C@@H]1C(=O)C(C(N)=O)=C(O)[C@@]2(O)C(=O)C3=C(O)c4c(O)cccc4[C@@](C)(O)[C@H]3C[C@@H]12`, the inhibition is 22.5%.
With `CSC(=NC#N)N1CCN(c2c(C)cccc2C)CC1`, the inhibition was -2.97%.
`CC(C)CCNC(=O)C1CC(c2cccc(F)c2)=NO1` (configuration not stated): the inhibition was -4.76%.
As for `O=C(NC1CCCC1)C1CCCN1S(=O)(=O)c1cccc2cccnc12` (configuration not stated), the inhibition is -5.92%.
`CC1CCCC(NC(=O)C2CCN(C(=O)Nc3ccccc3)CC2)C1C` (configuration not stated): the inhibition was -2.53%.
In the case of `CCC(C)[C@H](NC(=O)[C@H](Cc1ccccc1)n1c(=O)[nH]c2ccccc2c1=O)C(=O)N1CCC(C(=O)O)CC1` (some centres not stated), the inhibition was -6.06%.
`CCOc1ccc(C(C)=O)cc1COC(=O)c1cnc(Cl)c(Cl)c1`: the inhibition was -3.39%.
Regarding `CC(C)(Oc1ccc(Cl)cc1)C(=O)OCC(=O)N1CCCC1`, the inhibition is -3.13%.
The same measure for `O=C(OCC(=O)N1CCCC1)c1cnc(Cl)c(Cl)c1`: 2.91%; for `O=C(OCC(=O)N1CCOCC1)c1cnc(Cl)c(Cl)c1`: -0.51%; for `COc1ccc(N2CCN(C(=O)C(C)(C)Oc3ccc(Cl)cc3)CC2)cc1`: 2.08%.
In the case of `O=C(COC(=O)c1cnc(Cl)c(Cl)c1)c1ccc(F)cc1`, the inhibition is 2.14%.
The same measure for `O=c1[nH]cc(S(=O)(=O)Nc2ccc3c(c2)OCO3)c(=O)[nH]1`: 7.53%; for `COc1ccc2nc(N3C(=O)C(O)=C(C(=O)c4ccco4)C3c3ccccc3OC)sc2c1` (configuration not stated): 0.62%.
`COc1cccc(C2CC(c3ccccc3OC)n3ncnc3N2)c1` (configuration not stated): the inhibition was -5.17%.
Turning to `CC(=O)N/C(=C\c1ccccc1)C(=O)NC(C)C(=O)O` (configuration not stated), the inhibition was -2.83%.
For `O=C(COC(=O)c1cc2ccccc2cc1O)Nc1cccnc1Cl` the value was -17%.
Consider `C=CCNC(=O)N1CCc2[nH]c3ccc(F)cc3c2C1`, for which the inhibition was -1.16%.
Regarding `CC(OC(=O)Cc1n[nH]c(=O)c2ccccc12)C(=O)Nc1ccc(F)cc1Cl` (configuration not stated), the inhibition is -10.4%.
The same measure for `Cn1c(C(=O)N(Cc2ccccc2)Cc2ccccn2)cc2sccc21`: -2.09%; for `Cc1cccc(C(=O)OCC(=O)Nc2ccccc2C(=O)NC2CC2)c1`: -11.3%.
As to `Cn1c(SCC(=O)c2ccc3c(c2)OCCO3)nnc1C(F)(F)F`, the inhibition is -5.9%.
As to `O=C(/C=C/c1ccc[nH]1)c1ccc(F)cc1`, the inhibition was 2.02%.
Take `O=C(/C=C/c1c(F)cccc1Cl)c1ccc(O)cc1`: the inhibition is -0.9%.
Take `Cc1cc(C)n2c(Br)c(CSc3nc4ccccc4s3)nc2n1`: the inhibition was -0.87%.
Turning to `CC(NC(=O)CSC(=S)N1CCCC1)c1ccc(S(N)(=O)=O)cc1` (configuration not stated), the inhibition is -7.22%.
`Cc1cc(/C=N/NC(=O)c2cccs2)c(C)n1-c1cnccn1`: the inhibition was 11.2%.
For the molecule `Cc1cc(/C=N/NC(=O)c2cccs2)c(C)n1-c1ccccc1`, the inhibition is 3.6%.
With `Cc1ccc(C)c(OCC(=O)NNC(=O)CCN2CCN(c3ccccc3)CC2)c1`, the inhibition was 7.6%.
Consider `COc1cccc(NC(=O)CSc2nnc(-c3cc(C)[nH]n3)n2N)c1`, for which the inhibition was 7.87%.
The same measure for `CCc1cc2c(=O)c(-c3nc4ccccc4n3C)c(C)oc2c(CN2CCCCC2)c1O`: -5.94%; for `CCc1cc2c(=O)c(-c3cnn(-c4ccccc4)c3)c(C(F)(F)F)oc2c(CN(C)C)c1O`: 5.42%; for `CC1CN(C(=O)CCC(=O)N2CCN(c3cccc(C(F)(F)F)c3)CC2)c2ccccc2O1` (configuration not stated): 9.11%.
In the case of `COc1ccccc1NC(=O)N(Cc1ccccc1)C1=NCC(C)S1` (configuration not stated), the inhibition was 6.61%.
For `CCOC(=O)c1c(C)n(C)c2ccc(OCC(O)CNCCc3ccccc3)cc12` (configuration not stated) the value was 15.2%; for `OC(CNCC1CCCO1)COc1ccc(OCC(O)CNCC2CCCO2)cc1` (configuration not stated), 5.75%; for `COc1ccc(N2CCN(C(=O)c3sc4ncn(CC(=O)N5CCCCC5C)c(=O)c4c3C)CC2)cc1` (configuration not stated), -4.52%.
Regarding `O=C(CSc1nc(-c2ccc(F)cc2)cs1)NCC1CCCO1` (configuration not stated), the inhibition is -0.07%.
As to `O=C(CSc1nn(-c2ccc(Cl)cc2)c(=S)s1)NCC1CCCO1` (configuration not stated), the inhibition was 69.3%.
Regarding `CCCCCCCCCCSc1n[nH]c(NC(C)=O)n1`, the inhibition was 4.39%.
Consider `COc1ccc(OC)c(-c2csc(NC(=O)COC(=O)C3(C)CC3(Cl)Cl)n2)c1` (configuration not stated), for which the inhibition is 8.7%.
For `CN1CCN(C(=O)/C(=C/c2ccc(F)cc2)c2ccsc2)CC1`, the inhibition is -3.93%.
The same measure for `CCS(=O)(=O)C1=NN2C(=N)/C(=C\c3ccc(OC(=O)c4ccco4)c(OC)c3)C(=O)N=C2S1`: 3.16%; for `COc1cc(/C=C2\C(=N)N3N=C(S(=O)(=O)CC(C)C)SC3=NC2=O)ccc1OC(=O)c1ccco1`: 0.47%; for `Cc1cc(C)c(NS(=O)(=O)c2ccc(Cl)c(C(=O)O)c2)c(C)c1`: -6.92%.
As for `O=C(NCCCNc1ccc([N+](=O)[O-])cc1)C(F)(F)F`, the inhibition was -6.92%.
As to `CCn1c(COc2ccc(OC)cc2)nnc1SCc1nc2ccccc2c(=O)[nH]1`, the inhibition is -7.06%.
The same measure for `Cc1oc(-c2cccc(C(F)(F)F)c2)nc1CN1CCN(c2ccccn2)CC1`: 63.4%; for `CCN(CC)c1ccc(/C=N\N2CCN(Cc3ccc(C)cc3)CC2)cc1`: 38%; for `COc1ccc(C(=O)NC(=S)NNC(=O)c2ccco2)cc1`: 70.2%.
Turning to `O=C(NC(=S)NNC(=O)c1cc2ccccc2cc1O)c1ccco1`, the inhibition is 2.19%.
As to `CCOc1ccc(/C=N/NC(=O)C(C)N(c2ccc(OC)cc2)S(C)(=O)=O)cc1` (configuration not stated), the inhibition is -10.4%.
For the molecule `Cc1ccc(N(CCC#N)C(=O)COC(=O)c2nc3nc(C)cc(C)n3n2)cc1`, the inhibition is -2.21%.
Take `Cc1nc(N2CCN(c3ccccn3)CC2)c2c(C)c(C(=O)N3CCN(c4cccc(Cl)c4)CC3)sc2n1`: the inhibition is 60.4%.
Turning to `Cc1nc(N2CCN(c3ccccn3)CC2)c2c(C)c(C(=O)N3CCN(c4ccccc4F)CC3)sc2n1`, the inhibition was 61.9%.
Regarding `CCCC(=O)Nc1nc2ccc(C(=O)OCC)cc2s1`, the inhibition is -1.4%.
As for `O=C(CN1C(=O)C2CCCCC2C1=O)OCn1nnc2ccccc2c1=O` (configuration not stated), the inhibition is 2.65%.
For the molecule `O=C(CNC(=O)C1CCCCC1)OCn1nnc2ccccc2c1=O`, the inhibition is 12.9%.
Take `COc1ccc(C)cc1NC(=O)CCCN1C(=O)CN(C)C1=O`: the inhibition is 4.23%.
As to `CCN1CCN(C(=O)c2ccc(N3CC4CC(C3)c3cccc(=O)n3C4)c([N+](=O)[O-])c2)CC1` (configuration not stated), the inhibition was 2.16%.
With `Cc1ccc(CNC(=O)c2ccc(S(=O)(=O)N(C)C)cc2)n1C`, the inhibition is 3.61%.
The same measure for `CC1(C)Cc2c(sc(NC(=O)c3ccc(C(=O)c4ccccc4)cc3)c2C#N)C(C)(C)N1`: 2.99%; for `COC(=O)c1c(NC(=O)c2ccccc2)sc2c1CC(C)(C)NC2(C)C`: -11.2%; for `COc1ccc(C2Nc3ccccc3C(=O)N2c2ccc(C)cc2)cc1COc1ccccn1` (configuration not stated): -5.39%.
As for `Cc1ccc(C)c(S(=O)(=O)N2CCN(CC(=O)Nc3cc(C)on3)CC2)c1`, the inhibition is 1.82%.
For `O=C(N/N=C/c1ccc[nH]1)c1cccc(Br)c1` the value was 47%.
As to `O=C(N/N=C/c1ccc[nH]1)c1cccnc1`, the inhibition was -9.86%.
As to `COc1ccc(CCNC(=O)C2CCCN2S(=O)(=O)c2ccc(F)cc2)cc1OC` (configuration not stated), the inhibition is 0.4%.
For the molecule `O=C(CN(Cc1ccco1)C(=O)Cn1nnc(-c2cccs2)n1)NCc1ccccc1`, the inhibition is 4.1%.
Regarding `COC/C=C/C1=CC2=CC(=O)C(C)(OC(=O)c3cnc4ccccc4n3)C(=O)C2=CN1c1ccc(CO)cc1` (configuration not stated), the inhibition is 3.29%.
The same measure for `O=C(c1ccc2c(=O)n(Cc3ccccc3)c(=S)[nH]c2c1)N1CCCC1`: -3.86%; for `CC(CCN1CCC(n2nccc2NC(=O)c2ccccc2Cl)CC1)c1ccccc1` (configuration not stated): 15.6%.
